From PubChem BioAssay AID411 (National Center for Advancing Translational Sciences (NCATS), 2006)
Out of some 72,000 compounds screened, about 1,600 (2.2%) were called active. A call without a number means that no potency is given here. This excerpt belongs to a sample that is enriched for actives. Values without a mark were called inactive. Calls come from the whole dose curve; as a rule, active = well fitted inhibition curve with a large enough effect; inconclusive = small, poorly fitted or top-dose-only effect; inactive = flat fitted curve, though single readings scatter.
Note: nearly all actives have a fitted effect of over 40% in size.
Potency is the fitted concentration of half-maximal effect.

These compounds were tested against Luciferin 4-monooxygenase (Photinus pyralis) (UniProt P08659) (assay: qHTS Assay for Inhibitors of Firefly Luciferase). Details: purified firefly luciferase, luminescence, 8 min; series mostly up to 57.1 µM.
Sequence of Luciferin 4-monooxygenase (Photinus pyralis) (P08659 whole entry, looked up): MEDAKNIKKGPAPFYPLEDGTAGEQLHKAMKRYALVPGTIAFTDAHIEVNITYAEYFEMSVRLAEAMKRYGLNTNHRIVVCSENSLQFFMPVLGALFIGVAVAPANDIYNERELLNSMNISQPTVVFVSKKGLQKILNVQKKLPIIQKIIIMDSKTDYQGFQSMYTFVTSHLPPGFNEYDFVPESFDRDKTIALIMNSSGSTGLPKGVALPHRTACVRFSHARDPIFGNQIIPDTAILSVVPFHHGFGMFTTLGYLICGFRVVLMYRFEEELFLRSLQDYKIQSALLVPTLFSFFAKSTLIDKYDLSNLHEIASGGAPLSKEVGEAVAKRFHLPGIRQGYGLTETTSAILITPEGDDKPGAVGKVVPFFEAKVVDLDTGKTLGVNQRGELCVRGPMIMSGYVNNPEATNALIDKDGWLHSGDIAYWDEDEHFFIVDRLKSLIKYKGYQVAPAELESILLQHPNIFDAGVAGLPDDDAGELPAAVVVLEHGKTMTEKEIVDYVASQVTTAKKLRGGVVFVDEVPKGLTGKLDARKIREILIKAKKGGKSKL
How it was run: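 Firefly luciferase (PKLight detection mix) with 10 uM ATP in pH 7.2 imidazole buffer (KCl, MgCl2, Tween 20, BSA). Compounds tested across a concentration series (qHTS). Luminescence read after 8 min at ambient temperature.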
For `Cc1ccc2oc(=O)c3cnn(CC(=O)N4CCCCCC4)c3c2c1`, the Potency was “inactive”.
`Cc1ccc(C(=O)N2CCCCCC2)cc1Br` was tested, and the Potency was “inactive”.
`Cc1ccc2cc3cc(C(=O)N4CCCCCC4)oc3nc2c1` was tested, and the Potency was 7.94 µM (active).
`O=C(NCCCNCc1ccccc1)c1ccc(/C=N/O)nc1` was tested, and the Potency was “inactive”.
`O=C(O)C1CC=CCC1C(=O)NCCc1ccccc1` (configuration not stated) was tested, and the Potency was “inactive”.
In the case of `CC1CCCN(c2ccc(C(=O)NCCc3ccccc3)cn2)C1` (configuration not stated), the Potency is reported as 15.8 µM (active).
For `CN(C)CCCNc1c2c(c(C#N)c3nc4ccccc4n13)CCC2`, the Potency was “inactive”.
For `CCOC(=O)C1=C(C)NC(=O)N(C(C)=O)C1c1ccc(Cl)cc1` (configuration not stated), the Potency was “inactive”.
With `O=C(Oc1ccc(-c2nc(-c3ccccn3)no2)cc1)c1ccccc1` the Potency was 2.51 µM (active).
In the case of `C(=C\c1ccccc1)/CSc1nnc(-c2cccnc2)n1Cc1ccco1`, the Potency is reported as “inactive”.
In the case of `COc1ccc(N=Cc2c(O)[nH]c3ccccc23)cc1OC`, the Potency is reported as 15.8 µM (active).
In the case of `Cc1nn(Cc2ccccc2)c(Cl)c1C(=O)OC1CCOC1=O` (configuration not stated), the Potency is reported as “inactive”.
`Cn1c2c(c(=O)n(C)c1=O)CN(Cc1ccco1)CN2` was tested, and the Potency was “inactive”.
In the case of `O=C(OC1CCOC1=O)c1ccc(-c2nc3ccccc3s2)s1` (configuration not stated), the Potency is reported as 2.51 µM (active).
With `COc1ccccc1N1CCN(C(=O)c2cc(-c3ccc(Br)cc3)on2)CC1` the Potency was “inactive”.
With `COc1ccc(-c2nc3n(c2Br)CCC3)cc1` the Potency was 12.6 µM (active).
Work on `COc1cccc(Cn2c(=O)c(CCc3ccccc3)nc3cnc(N(C)C)nc32)c1` yielded an activity change, negative = inhibition of 0.592% [at 11.4 µM].
With `O=S(=O)(N1CCOCC1)N1CCN(c2ccccc2F)CC1` the Potency was “inactive”.
`Cn1c(=O)c2c(n(Cc3ccccc3)c1=O)NC(=O)C2CC(=O)N1CCc2ccccc2C1` (configuration not stated) was tested, and the Potency was “inactive”.
For `COC(=O)c1ccc(NC(=O)C(C)N2C(=O)c3ccccc3C2=O)cc1` (configuration not stated), the Potency was “inactive”.
For `COc1cccc(-c2nc(S(=O)(=O)c3ccccc3)c(N3CCOCC3)o2)c1`, the Potency was “inactive”.
`CCCCSc1nnc(-c2ccc(C)cc2)o1` was tested, and the Potency was 15.8 µM (active).
For `O=C(Oc1cccnc1)c1cc2ccccc2oc1=O`, the Potency was “inactive”.
In the case of `Cc1cc(Cl)c(S(=O)(=O)Nc2ccc3c(c2)OCCO3)cc1OCC(N)=O`, the Potency is reported as “inactive”.
With `COc1ccc(C(=O)Nc2ccc3c(c2)OCO3)cc1OC` the Potency was 12.6 µM (active).
In the case of `O=C(c1cc(-c2ccccc2O)on1)N1CCCC1`, the Potency is reported as “inactive”.
For `COc1ccc(C2CC(c3ccccc3)Nc3ncnn32)cc1` (configuration not stated), the Potency was “inactive”.
In the case of `COc1ccc2nc(N3CCCC(O)C3)c(C#N)cc2c1` (configuration not stated), the Potency is reported as 12.6 µM (active).
With `CCCCCC(=O)Nc1ccc2oc(-c3ccncc3)nc2c1` the Potency was “inactive”.
For `COC(=O)c1[nH]c2ccccc2c1NS(=O)(=O)c1ccc(OC)cc1OC`, the Potency was “inactive”.
With `Cc1ccc(F)cc1NC(=O)c1ccc2c(c1)OCO2` the Potency was “inactive”.
For `Cc1ccc(-c2noc(-c3ccccc3C(=O)NCC3CCCO3)n2)cc1` (configuration not stated), the Potency was 12.6 µM (active).
For `CCC(=O)Nc1ccc(C(=O)CSc2nnc(CNc3ccc(Cl)cc3)o2)cc1OC`, the Potency was “inactive”.
In the case of `Cc1ccc(-c2noc(CCC(=O)Nc3ccccc3N3CCN(C)CC3)n2)cc1`, the Potency is reported as “inactive”.
`COc1ccccc1-c1cc(C(=O)N2CCCCC2)no1` was tested, and the Potency was 25.1 µM (active).
In the case of `Cc1noc(C)c1C(=O)Nc1ccccn1`, the Potency is reported as “inactive”.
With `Cc1nnc(SCC(=O)NCCOc2ccc(Cl)cc2)n1-c1ccccc1` the Potency was “inactive”.
`CCOC(=O)c1nc(-c2ccc3c(c2)OCO3)[nH]c1C` was tested, and the Potency was 15.8 µM (active).
In the case of `O=C(NCc1ccccn1)c1cc2ccccc2oc1=O`, the Potency is reported as “inactive”.
With `CCC(CC)C(=O)Nc1cccc(C(=O)N2CCCC2)c1` the Potency was “inactive”.
For `Cc1ccc(C(=O)Nc2ccc3c(c2)OCO3)cc1S(=O)(=O)N1CCCCC1`, the Potency was “inactive”.
`O=C(c1cc(-c2cccs2)on1)N1CCCCC1` was tested, and the Potency was 15.8 µM (active).
`CCOC(=O)c1cc(NC(=O)c2cccnc2)cc(C(=O)OCC)c1` was tested, and the Potency was “inactive”.
`N[C@H](C(=O)O)c1ccc(C(=O)O)c(O)c1` was tested, and the Potency was “inactive”.
With `O=C(CS(=O)(=O)Cc1ccccc1)NCC1CCCO1` (configuration not stated) the Potency was “inactive”.
With `CC(C)C(=O)Nc1cccc(C(=O)Nc2ccc3c(c2)OCO3)c1` the Potency was 15.8 µM (active).
With `Cc1ccnc(-n2sc3ccccc3c2=O)n1` the Potency was 20 µM (active).
With `O=C(c1cccs1)N1CCC(c2nc3ccccc3s2)CC1` the Potency was “inactive”.
Compound `O=C(c1ccco1)N1CCC2(CC1)CN(c1ncccn1)C2` has an activity change, negative = inhibition of -0.795% [at 11.4 µM].
For `COCCCNC(=O)CSc1nc2ccc(N3CCOCC3)cc2c(=O)n1CCc1ccccc1`, the Potency was “inactive”.
With `COc1ccc2c(c1)C=CC1(O2)N(CCO)c2ccccc2C1(C)C` (configuration not stated) the Potency was “inactive”.
Work on `COc1ccc(C(=O)N2CCC[C@@]3(CCN(C(=O)NC(C)C)C3)C2)cc1` yielded an activity change, negative = inhibition of -0.0908% [at 11.4 µM].
In the case of `COc1ccc(OCC(=O)OCCN(C)C)cc1`, the Potency is reported as “inactive”.
For `CCN(CC)C(=O)CSc1nnc(-c2cccc(OC)c2)o1`, the Potency was “inactive”.
For `C/C(=C\C(=O)c1cccnc1)Nc1ccc(C)c(C)c1`, the Potency was 12.6 µM (active).
`c1coc(-c2nc3nc4ccccc4n3nc2-c2ccco2)c1` was tested, and the Potency was “inactive”.
With `Nc1ncc(-c2cc3ccccc3oc2=O)s1` the Potency was 12.6 µM (active).
Work on `CNc1nc(-c2ccccc2OC)nc2ccccc12` yielded an activity change, negative = inhibition of -0.211% [at 2.29 µM].
In the case of `Cc1ccc(NC(=O)CSc2nnc(-c3cnccn3)n2Cc2ccco2)cc1C`, the Potency is reported as “inactive”.
For `O=S1(=O)CCN2C(=N1)SC1=C2CCN(Cc2ccccc2)C1`, the Potency was “inactive”.
For `Cc1ccnc(N2CCC(C(=O)NC3CCCCCC3)CC2)n1`, the Potency was “inactive”.
With `COc1ccc(C(=O)Nc2cccnc2)cc1C(=O)Nc1cccnc1` the Potency was “inactive”.
With `COc1ccc(N2CCN(C(=O)CSc3ncnc4c3cnn4-c3ccc(OC)cc3)CC2)cc1` the Potency was “inactive”.
With `Cc1ccc(C(=O)NCC2CCCO2)o1` (configuration not stated) the Potency was “inactive”.
In the case of `CCc1ccc2oc(-c3ccc(N)cc3)nc2c1`, the Potency is reported as 2 µM (active).
In the case of `COc1ccccc1N1CCN(CCN2C(=O)c3ccccc3C(C)(C)C2=O)CC1`, the Potency is reported as “inactive”.
`c1c2c(cc3sc(N4CCCCC4)nc13)OCCO2` was tested, and the Potency was 1.58 µM (active).
In the case of `CCCCn1c(CN2CCN(CCO)CC2)nc2ccccc21`, the Potency is reported as “inactive”.
Work on `CC[C@H](c1ccccc1)c1cc(C(C)(C)C)cc(C(C)(C)C)c1O` yielded an activity change, negative = inhibition of 2.75% [at 11.4 µM].
In the case of `COC(=O)c1cc(NC2c3ccccc3C(=O)N2c2ccc(Cl)cn2)cc(C(=O)OC)c1` (configuration not stated), the Potency is reported as 7.94 µM (active).
`CCN(CC)C(=O)N1CCN(C(=O)c2ccc(C)cn2)CC1` was tested, and the Potency was “inactive”.
For `Cc1ccc(OCC(O)CN2CCN(CC(O)COc3ccc(C)cc3Cl)CC2)c(Cl)c1` (configuration not stated), the Potency was “inactive”.
With `CN(C(=O)COc1ccccc1)c1nnc(-c2ccncc2)s1` the Potency was “inactive”.
`C=CCN(CC=C)C(=O)CN1C(=O)c2ccccc2C1=O` was tested, and the Potency was “inactive”.
For `Cc1onc(-c2ccccc2)c1C(=O)N1CCOCC1`, the Potency was “inactive”.
For `O=C(Nc1cccnc1)c1noc2c1CCCCC2`, the Potency was 12.6 µM (active).
In the case of `c1ccc(-n2ncc3c2ncn2c(C4CCCCC4)nnc32)cc1`, the Potency is reported as “inactive”.
With `Cc1c(NC(=O)Nc2ccccc2Cl)sc(=S)n1C` the Potency was “inactive”.
With `CCn1c(SCC(=O)Nc2nc3ccc(OC)cc3s2)nnc1-c1ccoc1C` the Potency was “inactive”.
With `CCCOC(=O)Nc1ccccc1C(N)=O` the Potency was “inactive”.
With `CC1=C(C(=O)OCc2ccccc2)C(c2ccco2)n2ncnc2N1` (configuration not stated) the Potency was “inactive”.
In the case of `Fc1cc(F)c2nc(N3CCOCC3)sc2c1`, the Potency is reported as “inactive”.
With `C=CCn1c(SCn2nnc3ccccc3c2=O)nnc1-c1ccc(Cl)cc1` the Potency was “inactive”.
With `CCCCC[C@H](O)CCCC(=O)O` the Potency was “inactive”.
`O=C(c1ccncc1)N1CCC2(CCCN(C(c3ccccc3)c3ccccc3)C2)CC1` was tested, and the activity change, negative = inhibition was -0.104% [at 11.4 µM].
For `c1ccc(-n2ncc(-c3nn[nH]n3)n2)cc1`, the Potency was “inactive”.
With `CCOC(=O)c1cc2cc(-c3c(C(=O)OCC)oc4cc(O)cc(O)c4c3=O)ccc2o1` the Potency was “inactive”.
In the case of `COc1cc2c(cc1OC)C(c1ccncc1)CC(=O)N2` (configuration not stated), the Potency is reported as “inactive”.
With `CN(c1nc2ccccc2n2c(-c3ccco3)nnc12)S(=O)(=O)c1ccccc1` the Potency was “inactive”.
`CCCOC(=O)c1[nH]c2c(c1C)C(=O)CC(c1cc(OC)c(OC)c(OC)c1)C2` (configuration not stated) was tested, and the Potency was “inactive”.
For `COc1ccc(-n2c(C)cc(C(=O)CSc3nnc(-c4cccs4)o3)c2C)cc1`, the Potency was “inactive”.
`Cn1c(=O)c(-c2ccccc2)nc2cnc(N3CCNCC3)nc21` was tested, and the activity change, negative = inhibition was -0.109% [at 11.4 µM].
